Screening data: PubChem BioAssay, several laboratories
This is one part of a sample in which hits are shown more often than they occur.
GC-A act = GC-A (human) enzyme activation; P16066; HEK293 GC-A cells, cGMP TR-FRET, EC30 ANP; 0% at EC30 ANP, 100% saturating ANP; activation, % at 10 µM; 370,000 tested, 0.14% active; in the data active = activation above about 40%
Target sequence (P16066 whole entry, looked up): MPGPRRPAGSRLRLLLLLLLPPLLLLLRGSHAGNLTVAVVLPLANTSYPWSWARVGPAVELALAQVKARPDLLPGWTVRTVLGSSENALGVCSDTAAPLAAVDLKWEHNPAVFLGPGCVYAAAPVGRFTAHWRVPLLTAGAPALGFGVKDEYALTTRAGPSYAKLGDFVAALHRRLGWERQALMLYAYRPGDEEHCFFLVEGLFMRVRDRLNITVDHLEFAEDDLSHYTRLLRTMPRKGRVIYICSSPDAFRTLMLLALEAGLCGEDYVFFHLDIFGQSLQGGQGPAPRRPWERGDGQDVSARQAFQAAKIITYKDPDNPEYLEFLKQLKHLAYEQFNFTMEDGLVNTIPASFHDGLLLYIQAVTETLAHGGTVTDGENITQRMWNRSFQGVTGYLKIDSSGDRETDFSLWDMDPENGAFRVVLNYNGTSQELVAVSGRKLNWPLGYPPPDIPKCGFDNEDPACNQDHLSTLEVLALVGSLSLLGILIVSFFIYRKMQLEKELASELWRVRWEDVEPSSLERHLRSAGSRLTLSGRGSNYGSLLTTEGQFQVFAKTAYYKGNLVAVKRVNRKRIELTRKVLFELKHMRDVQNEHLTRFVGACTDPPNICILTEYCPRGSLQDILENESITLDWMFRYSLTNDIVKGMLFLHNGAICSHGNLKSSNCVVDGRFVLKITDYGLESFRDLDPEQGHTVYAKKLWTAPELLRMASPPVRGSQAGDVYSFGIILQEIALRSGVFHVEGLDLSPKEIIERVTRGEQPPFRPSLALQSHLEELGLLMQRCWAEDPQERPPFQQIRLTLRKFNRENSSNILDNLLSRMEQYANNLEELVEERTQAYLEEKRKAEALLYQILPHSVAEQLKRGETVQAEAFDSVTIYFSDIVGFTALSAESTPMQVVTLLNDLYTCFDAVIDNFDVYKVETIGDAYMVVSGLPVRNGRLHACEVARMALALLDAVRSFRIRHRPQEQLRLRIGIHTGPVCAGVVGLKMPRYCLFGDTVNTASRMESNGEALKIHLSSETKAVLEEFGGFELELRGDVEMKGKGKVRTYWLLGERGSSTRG
GC-B act = GC-B (human) receptor activation | P20594 | HEK293-GC-B cells, CNP EC30, cGMP TR-FRET; 0% at EC30 CNP, 100% saturating CNP | activation, % at 10 µM | 370,000 tested, 0.11% active | AID 1920062;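 active = activation at 10 µM reaching about 35% in either raw or pattern-adjusted values, limit read from the data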
ALR H2O2 inh = blocks human ALR sulfhydryl oxidase activity | P55789 | purified ALR, DTT oxidation, H2O2 HRP-luminol luminescence | inhibition, % (no concentration beside the values) | 290,000 tested, 3.8% active | AID 485317;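 active = mean replicate inhibition above about 79%, with every replicate also reaching it, limit read from the data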
HDAC3 inh = inhibitors of human histone deacetylase 3; O15379; recombinant HDAC3, fluorogenic peptide/trypsin coupled, fluorescence; inhibition, % at 8.3 µM; 320,000 tested, 0.15% active; AID 2718; in the data active = inhibition above about 26%, passing the limit was not always enough
* hit, by the source's call; ? = inconclusive; . = not tested or not shown.

SMILES | GC-A act | GC-B act | ALR H2O2 inh | HDAC3 inh
CC1(C(=O)NS(=O)(=O)c2cccc(F)c2)CCN1C(=O)CC1CCCC1 (stereo not given) | 2 | 3 | . | .
Cc1csc(SC(C)C(=O)NCC2CCCO2)n1 (stereo not given) | 3 | 5 | -4 | -2
CC(OC(=O)c1ccc(NC(=O)CC#N)cc1)C(=O)Nc1ccc2c(c1)OCCO2 (stereo not given) | -1 | -4 | 97* | 2
CCc1nc(SCC(=O)Nc2ccc(N(C)C)cc2)n[nH]1 | -6 | -13 | 98* | -2
CC1(NC(=O)/C=C/c2nc3ccccc3s2)CCS(=O)(=O)C1 (stereo not given) | -1 | 2 | -3 | 8
O=C(Oc1ccc(-c2csnn2)cc1)c1cccs1 | 0 | -3 | -7 | 14
O=C(CCC(=O)N1CCN(S(=O)(=O)c2ccc3ccccc3c2)CC1)Nc1cc(Cl)cc(Cl)c1 | -5 | -5 | 0 | 14
Nc1nc(-c2cc3c(cc2Cl)OCCO3)cs1 | 0 | -3 | 99* | 4
O=C(O)c1ccccc1N=Nc1ccc(O)cc1 | 0 | -3 | 99* | 4
CCN(c1ccc(NS(=O)(=O)c2cc(Cl)ccc2Cl)cc1)C(C)C | 2 | 0 | ? | 6
CC(C)c1c(O)nc(SCC(=O)Nc2ccc3c(c2)CCC3)[nH]c1=O | 3 | 3 | 99* | -4
COc1ccc(-c2nc(CS(=O)(=O)CC(=O)NCc3ccccc3OC)c(C)o2)cc1 | -5 | -3 | 99* | -2
COCCCn1c(Cc2csc(Nc3ccccc3)n2)nnc1SCC(N)=O | 3 | 3 | 56 | 9
Cc1ccc(-c2nnn(CC(=O)N(CC3CCCO3)C(C(=O)NCC3CCCO3)c3ccc(F)cc3)n2)o1 (stereo not given) | 5 | -1 | -4 | -4
CCN(CC)CCNc1ncnc2c1[nH]c1ccc(OC)cc12 | . | . | -3 | -2
CN(C)NC(=O)c1ccsc1NC(=O)c1ccc(S(=O)(=O)N2CCCC2)cc1 | -1 | 3 | 87* | 6
CC(=O)N1CCN=C1SCc1cccc(Cl)c1 | 9 | 6 | 100* | 5
CCCNC(=O)C1(C)CCCN(C(=O)c2ccc3ccccc3c2)C1 (stereo not given) | 4 | 6 | . | .
CCC(C)C(NS(=O)(=O)c1ccc(C)cc1)C(=O)N1CCOCCOCCOCC1 (stereo not given) | 0 | 2 | -6 | 5
Clc1cccc(CSc2nnc(-c3cccnc3)n2Cc2ccco2)c1 | -12 | -9 | 3 | 5
O=C(CSc1ncnc2c1oc1ccccc12)Nc1ccccc1F | 63* | 16 | 2 | 5
CCCCn1c(N)c(N(CCC(C)C)C(=O)c2oc3ccc(OCC)cc3c2C)c(=O)[nH]c1=O | 1 | 4 | -2 | -2
CCNC(=S)Nn1cnc2ccccc21 | 5 | 4 | 21 | .
COc1ccc(-n2nc3c(c2NC(=O)COc2ccccc2OC)CS(=O)(=O)C3)cc1 | 1 | 5 | . | .
O=C(NN=C1CCCC1)c1cc(Br)ccc1O | -1 | 7 | 75 | 0
SMILES | GC-A act | GC-B act | ALR H2O2 inh | HDAC3 inh
CCOC(=O)N1CCN(C(=O)CSCc2nc(-c3ccccc3F)oc2C)CC1 | 1 | 3 | 100* | 2
O=C(O)c1ccc(-c2nc(-c3cccc(C(F)(F)F)c3)cs2)cc1 | 9 | -4 | . | .
COc1cc(/C=N/N=C(\N)c2nonc2N)ccc1O | -5 | -3 | 99* | ?
CCOc1ccc(CSC2=NCCN2)cc1Cl | -4 | -4 | 100* | -7
N#Cc1c(Nc2ccccc2)[n+]([O-])c2ccc(Cl)cc2[n+]1[O-] | -2 | -2 | . | .
O=C(CN1CCN(c2ccccc2O)CC1)Nc1cccnc1Cl | -2 | 2 | 99* | 9
Nc1nc2c(nc(Br)n2[C@@H]2O[C@@H]3COP(=O)(O)O[C@H]3[C@H]2O)c(=O)[nH]1 | 116* | 114* | -3 | -3
CCOC(=O)c1ccc(N2C(=O)CC(NNC(=O)c3ccc(Br)s3)C2=O)cc1 (stereo not given) | 0 | 4 | 2 | -10
COC(=O)c1c(NC(=O)/C=C/c2ccco2)sc2c1CCC2 | -1 | -8 | 92* | 1
N#CC1=C(N)Oc2n[nH]c(-c3ccccc3)c2C1c1cccnc1 (stereo not given) | -4 | -4 | 16 | 1
S=c1[nH]nc(-c2c[nH]c3ccccc23)o1 | 0 | -4 | 98* | -13
O=C(O)CCCC(=O)N1CCN(c2nc(-c3ccccc3)c3ccccc3n2)CC1 | 0 | -3 | 77* | -18
CCN(CC)c1ccc(/C=N/O)cc1 | -1 | 6 | . | 3
CCN(CC)c1ccc(NC(=O)CSc2nc(C)cc(=O)[nH]2)cc1 | -3 | -2 | 99* | 3
COc1cccc(CNc2ccc(S(=O)(=O)Nc3nccs3)cc2)c1O | -3 | 2 | 93* | 5
O=C(NNc1ccnc2cc(Cl)ccc12)C1CCCCC1 | 2 | 4 | -14 | 3
CCN1CCc2nc(SCC(=O)Nc3ccc(OC)cc3)c(C#N)cc2C1 | 2 | -3 | 99* | 8
CCN(CC)CCn1c(SCC(=O)Nc2ccc(F)cc2)nc2c(sc3ccccc32)c1=O | . | . | 99* | -2
O=C(CCc1nc(-c2ccc(Cl)cc2)no1)NCc1ccccc1CN1CCOCC1 | -2 | -5 | -21 | -17
Cc1oc(-c2ccccc2F)nc1CS(=O)(=O)CC(=O)N1CCN(c2ccccc2)CC1 | -5 | 3 | 21 | -1
Cc1nn(CCc2n[nH]c(=S)n2-c2ccc(F)cc2)c(C)c1[N+](=O)[O-] | 3 | 3 | 81* | 5
CCOC(=O)COc1cc2c(C(=O)OCC)c(C)oc2cc1Br | -5 | -6 | 97* | 0
O=C(Nc1cccc(-c2nn[nH]n2)c1)c1cccs1 | 2 | 3 | -2 | -4
O=C(OCC(=O)N1CCN(C(=O)c2ccco2)CC1)c1cc(-c2ccco2)nc2ccccc12 | -3 | 1 | 93* | 1
O=C(CSc1nccc(=O)[nH]1)N1CCN(c2ccccc2)CC1 | 1 | 0 | 92* | -4
SMILES | GC-A act | GC-B act | ALR H2O2 inh | HDAC3 inh
C[C@H](CO)N1C[C@H](C)[C@@H](CN(C)C(=O)Nc2ccc3c(c2)OCCO3)OCc2cnnn2CCCC1=O | -1 | 2 | . | .
Cc1ccc2cn[nH]c2c1N | -3 | -1 | 85* | 1
CCOc1ccc(S(=O)(=O)NCCC(=O)NCC(c2ccc(OC)cc2)N2CCCCC2)cc1 (stereo not given) | -4 | -10 | 0 | 1
COc1cc(/C=N/NC(=O)CCOc2ccccc2C)cc(Br)c1O | -7 | -5 | 97* | -11
CCOC1=C/C(=C/c2c(N)n3nc(CC(=O)N4CCCC4)sc3nc2=O)C=CC1=O | -3 | -2 | 99* | -1
Cc1ccccc1NC(=O)Cc1nc(CCl)cs1 | 0 | 2 | 92* | -5
COc1ccc(N2CCN(CC(O)COc3ccc(C)c(C)c3)CC2)cc1 (stereo not given) | -2 | -4 | 97* | 8
Cc1ccccc1NC(=O)Cc1cccc(C(F)(F)F)c1 | 2 | 3 | -2 | 0
O=C(CSc1c[nH]c2ccccc12)NCc1ccc2c(c1)OCO2 | 1 | 1 | 98* | 2
NC(=O)C1CCN(c2nc(-c3ccc4c(c3)OCCCO4)cs2)CC1 | -3 | -5 | . | .
CCCCOC(=O)Nc1ccc(C(N)=O)cc1 | 3 | 3 | -3 | 0
